Laboratory results: PubChem BioAssay (EPA / NIEHS)
Inconclusive results are not listed. Active and inactive are the calls of the source. The calls were made as follows: active = hit-call score of the fitted dose curve at least 0.9, where 1 is the maximum; inconclusive = response in the unintended direction; inactive = score below 0.9.

Columns and labels:
[1] = biological target: human Neurokinin, NK2 Receptor, TACR2 (gene 6865) (UniProt P21452); test: NVS_GPCR_hNK2: NovaScreen (NVS) G Protein-Coupled Receptor Assay for human Neurokinin, NK2 Receptor (AID 2283278);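 also: actives reduce bound radioligand signal relative to DMSO baseline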
Procedure, shortened: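 Radioligand binding on membranes from CHO cells expressing receptor, filter-based scintillation read 4 h after dosing. Initial duplicate screen at 25 uM, actives in concentration series; loss of signal versus DMSO.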

[2] = biological target: human Purinergic Receptor P2Y, P2RY1 (gene 5028) (UniProt P47900); test: NVS_GPCR_hPY2: NovaScreen (NVS) G Protein-Coupled Receptor Assay for human Purinergic Receptor P2Y (AID 2283281)
Procedure, shortened: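 Cell-free radioligand binding using U937-derived protein, 1 h after dosing, filter-based scintillation counting. Screened in duplicate at 25 uM; actives rerun as concentration-response up to 50 uM; loss of signal versus DMSO.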

[3] = biological target: human Thromboxane A2 Receptor (TXA2), TBXA2R (gene 6915) (UniProt P21731); test: NVS_GPCR_hTXA2: NovaScreen (NVS) G Protein-Coupled Receptor Assay for human Thromboxane A2 Receptor (TXA2) (AID 2283282);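 also: actives reduce bound radioligand signal relative to DMSO baseline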
Procedure, shortened: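 Human platelet-derived receptor preparation incubated with test chemical and radiolabelled ligand for 1 hour, cell-free. Bound label was separated by filtration and counted; displacement relative to DMSO controls gave activity, screened at 25 uM, then titrated.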

[4] = biological target: human Leukotriene B4 Receptor 1 (LTB4-BLT1), LTB4R (gene 1241) (UniProt Q15722); test: NVS_GPCR_hLTB4_BLT1: NovaScreen (NVS) G Protein-Coupled Receptor Assay for human Leukotriene B4 Receptor 1 (LTB4-BLT1) (AID 2283271)
Procedure, shortened: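 Radioligand displacement binding on receptor extracted from human neutrophils, cell-free, 1 h after dosing; filter-based scintillation counting. Primary screen in duplicate at 25 uM, actives retested in concentration-response up to 50 uM; loss of signal versus DMSO.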

[5] = biological target: Muscarinic acetylcholine receptor M1 (Homo sapiens) (UniProt P11229); test: NVS_GPCR_hM1: NovaScreen (NVS) G Protein-Coupled Receptor Assay for human Muscarinic, M1 Receptor (AID 2283270)
Procedure, shortened: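 Cell-free radioligand displacement using membrane protein extracted from CHO cells, read by filter-based scintillation counting 1 h after dosing. Loss of bound signal fitted versus DMSO; primary screen single concentration 25 uM in duplicate, actives followed by concentration series.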

[6] = biological target: Muscarinic acetylcholine receptor M3 (Homo sapiens) (UniProt P20309); test: NVS_GPCR_hM3: NovaScreen (NVS) G Protein-Coupled Receptor Assay for human Muscarinic, M3 Receptor (AID 2283272)
Procedure, shortened: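 Radioligand displacement binding on human M3 receptor in CHO-derived membranes, 1 h incubation, filter-based scintillation counting. Primary screen in duplicate at 25 uM; actives followed up in concentration series; loss of signal versus DMSO.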

[7] = biological target: Muscarinic acetylcholine receptor M2 (Homo sapiens) (UniProt P08172); test: NVS_GPCR_hM2: NovaScreen (NVS) G Protein-Coupled Receptor Assay for human Muscarinic, M2 Receptor (AID 2283273)
Procedure, shortened: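 Cell-free radioligand binding using membranes from CHO cells expressing the receptor; filter-based scintillation counting after 1 hour of compound exposure. Loss of specific binding relative to DMSO baseline; primary screen at 25 uM in duplicate, actives then run in concentration series.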

[8] = biological target: human Muscarinic, M4 Receptor, CHRM4 (gene 1132) (UniProt P08173); test: NVS_GPCR_hM4: NovaScreen (NVS) G Protein-Coupled Receptor Assay for human Muscarinic, M4 Receptor (AID 2283274)
Procedure, shortened: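 Cell-free radioligand displacement using CHO-derived human M4 receptor protein, 1 h after dosing; bound radioactivity by filtration and scintillation counting. Primary screen single 25 uM duplicate, actives followed in concentration series.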

[9] = biological target: Muscarinic acetylcholine receptor M5 (Homo sapiens) (UniProt P08912); test: NVS_GPCR_hM5: NovaScreen (NVS) G Protein-Coupled Receptor Assay for human Muscarinic, M5 Receptor (AID 2283275)
Procedure, shortened: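 Radioligand displacement on CHO-derived membrane preparations, 1 h, filter-based scintillation counting. Single-concentration duplicate screen at 25 uM; hits (e.g. 30% inhibition) retested in singleton concentration-response up to 50 uM. Loss of binding fitted versus DMSO.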

[10] = biological target: rat Serotonin, 5-Hydroxytryptamine Receptor 1 (5HT1), Non-Selective Binding, Htr1a (gene 24473) (UniProt P19327); test: NVS_GPCR_r5HT1_NonSelective: NovaScreen (NVS) G Protein-Coupled Receptor Assay for rat Serotonin, 5-Hydroxytryptamine Receptor 1 (5HT1), Non-Selective Binding (AID 2283286)
Procedure, shortened: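 Rat cortical membranes, radioligand displacement, 1 h incubation, read by filter scintillation. Primary screen in duplicate at 25 uM. Hits (e.g. ≥30% inhibition) went to concentration-response up to 50 uM, fitted as loss of binding versus DMSO.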

[11] = system: 5-hydroxytryptamine receptor 2C (pig); test: NVS_GPCR_p5HT2C: NovaScreen (NVS) G Protein-Coupled Receptor Assay for pig Serotonin, 5-Hydroxytryptamine Receptor 2C (5HT2C) (AID 2283288)
Procedure, shortened: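 Pig choroid plexus membranes; radioligand competitive binding, filter-based scintillation counting, read 1 h after dosing. Primary screen in duplicate at 25 uM; actives then run as concentration series; loss of signal versus DMSO baseline.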

[12] = biological target: rat Adrenergic, Alpha 1, Non-selective Receptor (Adra1), Adra1a (gene 29412) (UniProt P43140); test: NVS_GPCR_rAdra1_NonSelective: NovaScreen (NVS) G Protein-Coupled Receptor Assay for rat Adrenergic, Alpha 1, Non-selective Receptor (Adra1) (AID 2283289)
Procedure, shortened: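 Rat forebrain membranes; radioligand displacement read by filter-based scintillation counting 1 h after dosing. Primary screen in duplicate at 25 uM; hits (e.g. ≥30% inhibition) rerun as concentration–response to 50 uM max. Fitted versus DMSO.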

[13] = biological target: human Orphanin, Opioid Related Nociceptin Receptor 1 (ORL1), OPRL1 (gene 4987) (UniProt P41146); test: NVS_GPCR_hORL1: NovaScreen (NVS) G Protein-Coupled Receptor Assay for human Orphanin, Opioid Related Nociceptin Receptor 1 (ORL1) (AID 2283283)
Procedure, shortened: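 Filter-based radioligand displacement with receptor extracted from HEK293 cells, read 1 hour after dosing by scintillation counting. Duplicate single-point screen at 25 uM; qualifying chemicals then run in concentration-response to 50 uM, analysed relative to DMSO.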

[14] = biological target: D(1A) dopamine receptor (Homo sapiens) (UniProt P21728); test: NVS_GPCR_hDRD1: NovaScreen (NVS) G Protein-Coupled Receptor Assay for human Dopamine Receptor D1 (DRD1) (AID 2283269)
Procedure, shortened: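 Radioligand displacement binding on membranes/protein extracted from HEK293 expressing human D1, cell-free; read 1 h after dosing by filter-based scintillation counting. Primary screen in duplicate at 25 uM, actives followed up in concentration series; signal loss versus DMSO baseline.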

[15] = biological target: mouse Cholecystokinin, CCK1 Receptor (CCKA), Cckar (gene 12425) (UniProt O08786); test: NVS_GPCR_mCCKAPeripheral: NovaScreen (NVS) G Protein-Coupled Receptor Assay for mouse Cholecystokinin, CCK1 Receptor (CCKA) (AID 2283285)
Procedure, shortened: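 Radioligand competitive displacement on mouse pancreatic membranes, 2 h incubation; filter-based scintillation counting, loss of signal versus DMSO. Single-concentration screen at 25 uM in duplicate, actives retested in concentration-response up to 50 uM.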

[16] = biological target: human Neuropeptide Receptor Y1 (NPY1), NPY1R (gene 4886) (UniProt P25929); test: NVS_GPCR_hNPY1: NovaScreen (NVS) G Protein-Coupled Receptor Assay for human Neuropeptide Receptor Y1 (NPY1) (AID 2283276)
Procedure, shortened: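 Cell-free radioligand binding using receptor extracted from SK-N-MC cells, 1 h incubation, filter-based scintillation counting. Primary screen single concentration 25 uM in duplicate; actives followed in concentration series. Loss of bound signal scored versus DMSO.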

[17] = biological target: Neuropeptide Y receptor type 2 (Homo sapiens) (UniProt P49146); test: NVS_GPCR_hNPY2: NovaScreen (NVS) G Protein-Coupled Receptor Assay for human Neuropeptide Receptor Y2 (NPY2) (AID 2283277)
Procedure, shortened: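 Radioligand binding on membranes extracted from SK-N-MC cells, cell-free, read 1 h after dosing by filter-based scintillation counting. Loss of signal vs DMSO. Primary screen in duplicate at 25 uM; actives followed up in concentration-response up to 50 uM.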

[18] = biological target: human Opioid Receptor Delta 1 (Opiate D1), OPRD1 (gene 4985) (UniProt P41143); test: NVS_GPCR_hOpiate_D1: NovaScreen (NVS) G Protein-Coupled Receptor Assay for human Opioid Receptor Delta 1 (Opiate D1) (AID 2283280)
Procedure, shortened: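 Radioligand displacement on membranes from CHO cells expressing the receptor, read by filter scintillation counting 1 h after dosing. Duplicate single-point screen at 25 uM, then concentration series for actives; loss of signal versus DMSO.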

[19] = system: rabbit Platelet Activating Factor Receptor (PAF), gene 100354046; test: NVS_GPCR_rabPAF: NovaScreen (NVS) G Protein-Coupled Receptor Assay for rabbit Platelet Activating Factor Receptor (PAF) (AID 2283287)
Procedure, shortened: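 Rabbit platelet membrane preparation; radioligand displacement read by filter-based scintillation counting 1 h after dosing, loss of signal versus DMSO. Primary screen in duplicate at 25 uM, actives followed up in concentration series.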

Sequence of human Thromboxane A2 Receptor (TXA2), TBXA2R (gene 6915) (P21731 whole entry, looked up): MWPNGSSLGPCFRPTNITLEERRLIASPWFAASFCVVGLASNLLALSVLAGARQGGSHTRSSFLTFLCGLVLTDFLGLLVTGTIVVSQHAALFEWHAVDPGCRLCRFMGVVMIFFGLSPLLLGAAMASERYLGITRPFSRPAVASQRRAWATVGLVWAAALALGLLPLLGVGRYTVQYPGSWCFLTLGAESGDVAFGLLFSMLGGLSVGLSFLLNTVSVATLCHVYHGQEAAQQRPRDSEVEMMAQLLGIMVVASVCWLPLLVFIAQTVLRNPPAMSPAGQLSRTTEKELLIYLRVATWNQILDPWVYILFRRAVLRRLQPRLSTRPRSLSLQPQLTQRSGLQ
Sequence of human Muscarinic, M4 Receptor, CHRM4 (gene 1132) (P08173 whole entry, looked up): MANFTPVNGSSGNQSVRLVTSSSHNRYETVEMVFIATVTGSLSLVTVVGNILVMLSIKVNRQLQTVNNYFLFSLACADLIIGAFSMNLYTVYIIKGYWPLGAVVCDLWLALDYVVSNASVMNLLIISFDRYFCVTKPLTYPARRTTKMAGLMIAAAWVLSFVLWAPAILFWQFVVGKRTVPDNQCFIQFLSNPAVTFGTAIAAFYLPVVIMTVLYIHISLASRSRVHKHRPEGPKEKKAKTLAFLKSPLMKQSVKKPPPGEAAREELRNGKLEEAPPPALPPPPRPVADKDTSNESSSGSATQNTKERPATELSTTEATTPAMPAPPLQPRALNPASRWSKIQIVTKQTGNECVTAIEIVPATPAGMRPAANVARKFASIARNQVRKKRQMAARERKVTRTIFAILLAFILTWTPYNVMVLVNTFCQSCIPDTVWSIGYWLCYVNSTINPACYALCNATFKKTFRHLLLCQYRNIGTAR
Sequence of D(1A) dopamine receptor (Homo sapiens) (P21728 whole entry, looked up): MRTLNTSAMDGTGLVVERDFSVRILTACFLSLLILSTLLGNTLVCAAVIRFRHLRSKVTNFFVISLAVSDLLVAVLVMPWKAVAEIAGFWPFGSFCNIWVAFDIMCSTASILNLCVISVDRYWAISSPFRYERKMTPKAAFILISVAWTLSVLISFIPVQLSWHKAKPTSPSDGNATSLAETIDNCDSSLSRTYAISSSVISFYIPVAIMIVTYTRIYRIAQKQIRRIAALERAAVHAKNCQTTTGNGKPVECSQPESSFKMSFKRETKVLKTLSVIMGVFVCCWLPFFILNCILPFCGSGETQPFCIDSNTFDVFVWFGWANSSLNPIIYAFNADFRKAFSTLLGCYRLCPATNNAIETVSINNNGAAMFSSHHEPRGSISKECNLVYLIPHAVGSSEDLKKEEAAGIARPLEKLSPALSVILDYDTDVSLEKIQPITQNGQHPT
Sequence of Muscarinic acetylcholine receptor M2 (Homo sapiens) (P08172 whole entry, looked up): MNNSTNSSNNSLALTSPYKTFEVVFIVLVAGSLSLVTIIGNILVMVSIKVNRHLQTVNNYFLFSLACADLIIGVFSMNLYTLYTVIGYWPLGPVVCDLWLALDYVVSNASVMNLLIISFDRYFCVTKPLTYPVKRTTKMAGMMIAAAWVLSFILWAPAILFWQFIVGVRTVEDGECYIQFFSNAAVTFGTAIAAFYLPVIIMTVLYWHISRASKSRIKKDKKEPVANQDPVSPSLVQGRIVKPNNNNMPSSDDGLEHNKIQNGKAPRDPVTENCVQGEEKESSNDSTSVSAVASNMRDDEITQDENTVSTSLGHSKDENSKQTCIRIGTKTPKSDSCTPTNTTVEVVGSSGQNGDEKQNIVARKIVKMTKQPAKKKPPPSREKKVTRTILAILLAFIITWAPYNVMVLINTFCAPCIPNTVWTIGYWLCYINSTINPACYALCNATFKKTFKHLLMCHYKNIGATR
Sequence of human Neurokinin, NK2 Receptor, TACR2 (gene 6865) (P21452 whole entry, looked up): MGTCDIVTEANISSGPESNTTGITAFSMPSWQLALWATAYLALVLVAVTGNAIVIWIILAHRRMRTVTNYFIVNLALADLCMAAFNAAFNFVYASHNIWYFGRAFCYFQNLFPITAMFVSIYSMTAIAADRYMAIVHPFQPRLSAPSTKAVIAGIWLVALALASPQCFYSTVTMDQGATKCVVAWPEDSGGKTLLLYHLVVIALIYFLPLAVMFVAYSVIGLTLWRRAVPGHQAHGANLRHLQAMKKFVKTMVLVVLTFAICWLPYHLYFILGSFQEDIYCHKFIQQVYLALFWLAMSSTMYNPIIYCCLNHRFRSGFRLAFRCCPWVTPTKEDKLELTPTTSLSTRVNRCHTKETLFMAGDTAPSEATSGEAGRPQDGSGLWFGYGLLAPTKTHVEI
Sequence of Muscarinic acetylcholine receptor M3 (Homo sapiens) (P20309 whole entry, looked up): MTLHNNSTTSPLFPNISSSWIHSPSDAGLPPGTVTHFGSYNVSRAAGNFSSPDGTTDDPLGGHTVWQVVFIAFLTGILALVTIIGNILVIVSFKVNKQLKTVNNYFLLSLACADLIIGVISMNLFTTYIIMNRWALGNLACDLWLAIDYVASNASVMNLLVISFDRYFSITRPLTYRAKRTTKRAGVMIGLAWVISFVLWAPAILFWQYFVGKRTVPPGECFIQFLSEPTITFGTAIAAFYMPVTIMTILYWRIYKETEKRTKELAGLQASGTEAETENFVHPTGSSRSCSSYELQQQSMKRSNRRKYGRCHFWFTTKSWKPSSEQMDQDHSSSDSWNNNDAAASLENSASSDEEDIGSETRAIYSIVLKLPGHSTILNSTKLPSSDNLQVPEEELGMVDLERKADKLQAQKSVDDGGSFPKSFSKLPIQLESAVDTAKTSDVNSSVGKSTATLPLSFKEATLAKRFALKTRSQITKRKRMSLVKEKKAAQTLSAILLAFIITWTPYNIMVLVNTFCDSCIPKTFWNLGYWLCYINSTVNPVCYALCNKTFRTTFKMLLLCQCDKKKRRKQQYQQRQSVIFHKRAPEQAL
Sequence of Muscarinic acetylcholine receptor M5 (Homo sapiens) (P08912 whole entry, looked up): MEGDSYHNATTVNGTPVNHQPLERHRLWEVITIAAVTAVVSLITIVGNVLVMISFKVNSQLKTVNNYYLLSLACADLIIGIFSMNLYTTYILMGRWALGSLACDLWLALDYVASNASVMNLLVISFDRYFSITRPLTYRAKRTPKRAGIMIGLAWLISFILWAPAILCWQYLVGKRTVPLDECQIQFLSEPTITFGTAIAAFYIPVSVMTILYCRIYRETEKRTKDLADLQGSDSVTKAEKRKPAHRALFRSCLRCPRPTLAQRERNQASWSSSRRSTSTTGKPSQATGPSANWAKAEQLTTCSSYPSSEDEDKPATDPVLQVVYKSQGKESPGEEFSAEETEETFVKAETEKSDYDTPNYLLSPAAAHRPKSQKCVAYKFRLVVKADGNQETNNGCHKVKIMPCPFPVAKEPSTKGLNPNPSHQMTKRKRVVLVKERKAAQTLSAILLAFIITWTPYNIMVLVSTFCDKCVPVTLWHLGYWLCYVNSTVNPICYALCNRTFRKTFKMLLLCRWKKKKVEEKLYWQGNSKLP
Sequence of Muscarinic acetylcholine receptor M1 (Homo sapiens) (P11229 whole entry, looked up): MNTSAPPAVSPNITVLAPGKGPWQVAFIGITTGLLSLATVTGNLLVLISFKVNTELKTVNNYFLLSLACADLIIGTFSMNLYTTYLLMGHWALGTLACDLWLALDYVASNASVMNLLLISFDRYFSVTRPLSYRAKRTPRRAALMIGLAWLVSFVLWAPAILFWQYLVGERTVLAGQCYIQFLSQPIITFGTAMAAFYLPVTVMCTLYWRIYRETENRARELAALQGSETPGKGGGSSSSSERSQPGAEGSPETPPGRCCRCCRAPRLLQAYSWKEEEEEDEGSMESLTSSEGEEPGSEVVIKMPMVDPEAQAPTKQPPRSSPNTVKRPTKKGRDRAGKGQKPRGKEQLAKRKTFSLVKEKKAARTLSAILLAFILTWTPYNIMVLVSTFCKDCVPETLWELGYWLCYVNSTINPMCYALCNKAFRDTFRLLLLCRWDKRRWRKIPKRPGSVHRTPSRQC
Sequence of rat Serotonin, 5-Hydroxytryptamine Receptor 1 (5HT1), Non-Selective Binding, Htr1a (gene 24473) (P19327 whole entry, looked up): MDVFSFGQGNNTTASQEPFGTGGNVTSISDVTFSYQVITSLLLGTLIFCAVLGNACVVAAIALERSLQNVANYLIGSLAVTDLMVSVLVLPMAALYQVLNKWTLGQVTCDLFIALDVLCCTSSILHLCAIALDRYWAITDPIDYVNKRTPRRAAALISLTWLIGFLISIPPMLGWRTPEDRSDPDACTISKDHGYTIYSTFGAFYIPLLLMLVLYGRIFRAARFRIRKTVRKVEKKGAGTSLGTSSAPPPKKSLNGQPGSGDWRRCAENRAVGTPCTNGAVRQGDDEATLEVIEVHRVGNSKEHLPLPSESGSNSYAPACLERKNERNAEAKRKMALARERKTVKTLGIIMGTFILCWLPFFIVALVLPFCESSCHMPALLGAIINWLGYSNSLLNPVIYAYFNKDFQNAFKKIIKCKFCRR
Sequence of human Purinergic Receptor P2Y, P2RY1 (gene 5028) (P47900 whole entry, looked up): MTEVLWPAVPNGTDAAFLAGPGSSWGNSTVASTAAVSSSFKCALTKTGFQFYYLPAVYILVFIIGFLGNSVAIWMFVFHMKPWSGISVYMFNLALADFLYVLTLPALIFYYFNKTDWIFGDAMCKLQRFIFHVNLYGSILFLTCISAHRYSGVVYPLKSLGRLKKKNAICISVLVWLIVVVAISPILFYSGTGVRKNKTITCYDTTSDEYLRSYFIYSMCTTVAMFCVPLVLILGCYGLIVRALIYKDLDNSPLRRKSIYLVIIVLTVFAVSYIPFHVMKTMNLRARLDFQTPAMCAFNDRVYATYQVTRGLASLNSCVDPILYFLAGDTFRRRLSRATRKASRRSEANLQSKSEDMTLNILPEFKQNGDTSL
Sequence of human Orphanin, Opioid Related Nociceptin Receptor 1 (ORL1), OPRL1 (gene 4987) (P41146 whole entry, looked up): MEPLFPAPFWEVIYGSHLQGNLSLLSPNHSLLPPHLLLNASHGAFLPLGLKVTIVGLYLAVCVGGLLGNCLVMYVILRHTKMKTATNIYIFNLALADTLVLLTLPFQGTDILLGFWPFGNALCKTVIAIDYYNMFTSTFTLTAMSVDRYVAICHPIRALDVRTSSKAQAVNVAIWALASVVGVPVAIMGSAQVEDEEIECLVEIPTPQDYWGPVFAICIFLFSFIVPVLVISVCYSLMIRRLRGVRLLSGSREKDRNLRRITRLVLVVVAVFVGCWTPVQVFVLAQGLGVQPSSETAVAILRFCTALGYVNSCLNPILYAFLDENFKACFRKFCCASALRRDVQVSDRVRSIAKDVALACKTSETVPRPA

COP(=S)(OC)Oc1ccc(Sc2ccc(OP(=S)(OC)OC)cc2)cc1
outcome [1]: inactive | outcome [2]: inactive | AC50 [3]: 25 µM (active)

CCCCCCCCC(=O)NCc1ccc(O)c(OC)c1
outcome [3]: inactive

CC(C)(C)c1cc(O)ccc1O
outcome [4]: inactive | AC50 [1]: 16.3 µM (active)

COc1ccc(OC)c(C=O)c1
outcome [3]: inactive

CCC(=O)C(CC(C)N(C)C)(c1ccccc1)c1ccccc1 (stereo not given)
AC50 [5]: 6.92 µM (active) | AC50 [6]: 10.7 µM (active) | AC50 [7]: 9.96 µM (active) | AC50 [8]: 8.3 µM (active) | AC50 [9]: 4.57 µM (active) | outcome [10]: inactive | AC50 [11]: 1.91 µM (active) | AC50 [12]: 18.1 µM (active)

CCNc1nc(NC(C)(C)C)nc(SC)n1
outcome [3]: inactive

Clc1ccc(C2(Cn3cncn3)CC(Br)CO2)c(Cl)c1 (stereo not given)
outcome [13]: inactive

O=C1C2(Cl)C3(Cl)C4(Cl)C(Cl)(Cl)C5(Cl)C3(Cl)C1(Cl)C5(Cl)C24Cl (stereo not given)
outcome [14]: inactive | outcome [6]: inactive | outcome [7]: inactive | outcome [8]: inactive | outcome [15]: inactive

CCOC(=O)/C=C(C)/C=C/C[C@@H](C)CCCC(C)C
AC50 [14]: 32.1 µM (active)

O=C(Nc1ccc2[nH]ccc2c1)c1cc2cc(F)ccc2n1Cc1cccc(F)c1
outcome [9]: inactive

O=C(c1ccccc1)C(Cl)Cl
outcome [14]: inactive

C(=NC1CCCCC1)=NC1CCCCC1
AC50 [3]: 2.87 µM (active)

CC(=O)[O][Hg][c]1ccccc1
AC50 [14]: 0.104 µM (active) | AC50 [5]: 1.39 µM (active) | AC50 [4]: 21 µM (active) | AC50 [6]: 0.562 µM (active) | AC50 [7]: 0.909 µM (active) | AC50 [8]: 0.77 µM (active) | AC50 [9]: 0.591 µM (active) | AC50 [16]: 0.51 µM (active) | AC50 [17]: 8.48 µM (active) | AC50 [1]: 0.52 µM (active) | AC50 [18]: 0.848 µM (active) | AC50 [2]: 5.96 µM (active) | AC50 [3]: 5.62 µM (active) | AC50 [13]: 0.473 µM (active) | AC50 [15]: 1.65 µM (active) | AC50 [10]: 16.4 µM (active) | AC50 [19]: 38.4 µM (active) | AC50 [12]: 18.8 µM (active)

N#CCc1ccc(Cl)cc1
outcome [3]: inactive
